Measured values reported in PubChem BioAssay.
Calls of active or inactive are those of the source. Unless noted, the rule behind the calls is not given here.

Tests used:
[1] = tested on: Wnt5a (protein binding on small-molecule microarray); assay: Wnt5a binders on small-molecule microarray, primary screen, biophysical, 635/667 nm fluorescence (AID 1142); details: 635 nm fluorescence, higher = more signal;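 note: fluorescence read at 667 nm with signal to noise per printed feature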
[2] = cell viability in Huh7 cells, primary screen, cytotoxicity control for HCV replication inhibitor project, CellTiter-Glo luminescence, basal, 48 h (AID 1143); details: Huh7 HCV replicon, higher = more signal, called active from +8 up or from −8 down;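 note: Huh7 hepatoma cells carrying a hepatitis C replication reporter with no stimulus; test concentration not given here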
[3] = P. aeruginosa biofilm formation inhibitors, primary screen, PAO1 strain, BacTiter-Glo luminescence, LB-PBS (AID 1144); details: 12 h, higher = more signal
[4] = CREB reporter modulators without forskolin, primary screen, cell-based, PC12, CRE-LacZ reporter, unstimulated (AID 1145); details: no forskolin, luminescence, 4.5 h, higher = more signal, called active from +8 up or from −8 down
[5] = CREB reporter modulators under forskolin, primary screen, cell-based, PC12, CRE-LacZ reporter, forskolin-stimulated (AID 1146); details: luminescence, 4.5 h, higher = more signal, called active from +8 up or from −8 down;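 note: PC12 cells with 6xCRE LacZ reporter stimulated by forskolin 10 µM; beta-galactosidase reporter signal reflecting CREB driven transcription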
[6] = target: Streptavidin (Streptomyces avidinii) (UniProt P22629); assay: streptavidin binders on small-molecule microarray, primary screen, artefact control for SMM compound annotation, biophysical, 635/667 nm fluorescence (AID 1147); details: streptavidin binding, higher = more signal;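 note: signal reflects streptavidin binding to arrayed compounds as a control protein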
[7] = small-molecule binders of probe aInhba, primary screen, biochemical, small-molecule microarray, 635/667 nm fluorescence (AID 1148); details: higher = more signal;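 note: score merges 667nm spot fluorescence with signal-to-noise for antibody binding to printed compounds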
Torsin-1A (Homo sapiens) [8] = target: Torsin-1A (Homo sapiens) (UniProt O14656); assay: torsin A binders from cell lysate, primary screen, small-molecule microarray, wild-type, 635/667 nm (AID 1149); details: COS7 hTOR1A-WT lysate, 635 nm fluorescence, higher = more signal
Torsin-1A (Homo sapiens) [9] = target: Torsin-1A (Homo sapiens) (UniProt O14656); assay: small-molecule binders of mutant TOR1A in lysate, primary screen, cell lysate, small-molecule microarray, COS7 lysate, 635/667 nm fluorescence (AID 1150); details: COS7 hTOR1A mutant lysate, 635 nm fluorescence, higher = more signal;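 note: score pools 667 nm emission and signal to noise measuring lysate protein binding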
[10] = tested on: Sonic hedgehog protein (Shh); assay: small-molecule binders of Shh protein, primary screen, biochemical, small-molecule microarray, 635/667 nm fluorescence (AID 1151); details: small-molecule microarray binding, 635 nm fluorescence; higher = more signal;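 note: Shh protein binding to compounds spotted on small-molecule microarray slides; score combines spot fluorescence intensity with signal-to-noise across triplicate slides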
[11] = E. coli DRC41 culture turbidity changes, primary screen, E. coli filamentation inducer project, strain DRC41, OD650, 48 h (AID 1152);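 note: E. coli MC1000 strain DRC41 lacking acrAB efflux pump and sulA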; details: E. coli DRC41 (acrAB sulA), higher = more signal, called active from +8 up or from −8 down
[12] = small-molecule binders of probe aLefty1, primary screen, biochemical, small-molecule microarray, 635/667 nm fluorescence (AID 1153); details: higher = more signal;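 note: score merges spot fluorescence with signal-to-noise ratio from the scanned slide images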
[13] = PSAC antagonists in infected red cells, primary screen, cell-based, P. falciparum Indochina, OD700, 1 h (AID 1154); details: P. falciparum Indochina infected RBC osmotic lysis, higher = more signal, called active from +8 up or from −8 down
[14] = PSAC antagonists in infected red cells, primary screen, cell-based, P. falciparum Indochina, OD700, 2 h (AID 1155);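 note: lysis reports solute entry through the parasite surface anion channel PSAC; channel blockers reduce lysis of infected cells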; details: P. falciparum Indochina infected erythrocytes, osmotic lysis OD700; higher = more signal, called active from +8 up or from −8 down
[15] = osmotic lysis modulators in infected erythrocytes, primary screen, PSAC antagonist project, cell-based, P. falciparum Indochina, OD700, 3 h (AID 1156); details: higher = more signal, called active from +8 up or from −8 down
[16] = PSAC antagonists in infected red cells, primary screen, cell-based, P. falciparum Indochina, OD700, 18 h (AID 1157); details: P. falciparum Indochina infected erythrocytes, osmotic lysis OD700, 18 h; higher = more signal, called active from +8 up or from −8 down
[17] = modulators of S6 phosphorylation in cells, primary screen, cell-based, A549, cytoblot, luminescence, serum-stimulated (AID 1158); details: A549 phospho-S6 cytoblot, 5 h, higher = more signal;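 note: serum-stimulated A549 lung adenocarcinoma cells; signal is phosphorylated S6 detected by cytoblot immunostaining with HRP secondary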
[18] = target: NADPH oxidase 2 (Homo sapiens) (UniProt P04839); assay: NOX2-dependent H2O2 signal modulators, primary screen, NOX inhibitor project, cell-based, HEK293-NOX2, PMA-stimulated, Amplex Red fluorescence (AID 1159); details: 45 min, higher = more signal, called active from +8 up or from −8 down; note: test concentration not given here
[19] = target: NADPH oxidase 4 (Homo sapiens) (UniProt Q9NPH5); assay: NOX4-dependent H2O2 signal modulators, primary screen, NOX inhibitor project, cell-based, HEK293-NOX4, tetracycline-induced, Amplex Red fluorescence (AID 1160); details: 45 min, higher = more signal, called active from +8 up or from −8 down
[20] = target: NADPH oxidase 5 (Homo sapiens) (UniProt Q96PH1); assay: NOX5-dependent H2O2 signal modulators, primary screen, NOX inhibitor project, cell-based, HEK293-NOX5, Amplex Red fluorescence (AID 1161); details: HEK293-NOX5, ionomycin, 45 min, higher = more signal
Chain of NADPH oxidase 5 (Homo sapiens) (Q96PH1 whole entry, looked up): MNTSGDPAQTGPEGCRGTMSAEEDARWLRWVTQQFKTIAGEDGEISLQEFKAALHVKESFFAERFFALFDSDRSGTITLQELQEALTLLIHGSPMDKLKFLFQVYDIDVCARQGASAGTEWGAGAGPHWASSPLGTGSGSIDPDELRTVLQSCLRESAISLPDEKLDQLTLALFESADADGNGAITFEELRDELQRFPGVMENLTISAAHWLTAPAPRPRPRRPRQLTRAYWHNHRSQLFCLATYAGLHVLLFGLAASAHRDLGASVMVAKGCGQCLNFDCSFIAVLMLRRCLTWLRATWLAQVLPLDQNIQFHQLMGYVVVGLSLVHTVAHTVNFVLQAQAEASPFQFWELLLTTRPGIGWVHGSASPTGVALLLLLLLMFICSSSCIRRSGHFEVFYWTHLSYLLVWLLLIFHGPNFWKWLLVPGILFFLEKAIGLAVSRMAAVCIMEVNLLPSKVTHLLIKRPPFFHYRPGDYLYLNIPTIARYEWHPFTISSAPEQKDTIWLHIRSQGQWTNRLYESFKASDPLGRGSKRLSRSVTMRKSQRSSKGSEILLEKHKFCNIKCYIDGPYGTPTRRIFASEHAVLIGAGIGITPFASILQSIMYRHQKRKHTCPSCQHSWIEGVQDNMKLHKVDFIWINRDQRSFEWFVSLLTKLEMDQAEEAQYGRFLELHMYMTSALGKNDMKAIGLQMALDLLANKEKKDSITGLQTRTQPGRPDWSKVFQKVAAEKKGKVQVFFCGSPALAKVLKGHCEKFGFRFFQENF

Chain of Streptavidin (Streptomyces avidinii) (P22629 whole entry, looked up): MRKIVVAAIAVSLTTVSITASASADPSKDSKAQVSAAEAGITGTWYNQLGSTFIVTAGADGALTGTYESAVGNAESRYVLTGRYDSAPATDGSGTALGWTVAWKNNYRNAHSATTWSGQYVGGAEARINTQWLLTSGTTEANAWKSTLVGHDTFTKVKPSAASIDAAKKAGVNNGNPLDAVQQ
Chain of NADPH oxidase 2 (Homo sapiens) (P04839 whole entry, looked up): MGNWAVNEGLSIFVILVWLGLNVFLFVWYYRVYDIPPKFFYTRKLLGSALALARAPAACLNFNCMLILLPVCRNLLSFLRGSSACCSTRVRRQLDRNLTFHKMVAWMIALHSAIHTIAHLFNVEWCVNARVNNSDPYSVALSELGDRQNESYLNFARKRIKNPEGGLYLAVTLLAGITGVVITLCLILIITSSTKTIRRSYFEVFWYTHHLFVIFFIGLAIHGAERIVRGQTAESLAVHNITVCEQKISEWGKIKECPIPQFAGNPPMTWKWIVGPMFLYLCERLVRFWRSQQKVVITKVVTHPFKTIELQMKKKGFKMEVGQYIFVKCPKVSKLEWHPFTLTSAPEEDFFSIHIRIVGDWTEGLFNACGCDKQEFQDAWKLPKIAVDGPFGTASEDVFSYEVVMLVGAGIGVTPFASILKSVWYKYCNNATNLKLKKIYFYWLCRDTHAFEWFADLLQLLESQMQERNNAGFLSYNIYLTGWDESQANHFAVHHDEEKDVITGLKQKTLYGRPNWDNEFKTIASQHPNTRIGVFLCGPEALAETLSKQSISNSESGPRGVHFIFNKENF
Chain of NADPH oxidase 4 (Homo sapiens) (Q9NPH5 whole entry, looked up): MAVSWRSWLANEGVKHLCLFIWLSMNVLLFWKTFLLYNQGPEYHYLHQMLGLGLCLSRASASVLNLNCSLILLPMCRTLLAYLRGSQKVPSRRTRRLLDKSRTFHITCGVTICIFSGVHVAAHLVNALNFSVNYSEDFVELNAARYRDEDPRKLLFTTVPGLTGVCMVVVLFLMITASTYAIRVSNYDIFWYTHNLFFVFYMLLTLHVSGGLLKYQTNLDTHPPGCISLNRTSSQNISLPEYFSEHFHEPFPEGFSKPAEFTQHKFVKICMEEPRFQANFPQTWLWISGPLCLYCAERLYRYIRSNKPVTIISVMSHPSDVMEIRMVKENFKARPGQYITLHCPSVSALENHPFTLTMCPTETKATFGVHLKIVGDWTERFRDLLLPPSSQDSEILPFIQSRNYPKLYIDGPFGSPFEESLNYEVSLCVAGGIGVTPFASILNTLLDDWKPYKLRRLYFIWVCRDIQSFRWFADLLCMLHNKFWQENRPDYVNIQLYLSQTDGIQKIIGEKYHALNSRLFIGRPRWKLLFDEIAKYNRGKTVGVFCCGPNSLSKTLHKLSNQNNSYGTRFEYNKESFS
Chain of Torsin-1A (Homo sapiens) (O14656 whole entry, looked up): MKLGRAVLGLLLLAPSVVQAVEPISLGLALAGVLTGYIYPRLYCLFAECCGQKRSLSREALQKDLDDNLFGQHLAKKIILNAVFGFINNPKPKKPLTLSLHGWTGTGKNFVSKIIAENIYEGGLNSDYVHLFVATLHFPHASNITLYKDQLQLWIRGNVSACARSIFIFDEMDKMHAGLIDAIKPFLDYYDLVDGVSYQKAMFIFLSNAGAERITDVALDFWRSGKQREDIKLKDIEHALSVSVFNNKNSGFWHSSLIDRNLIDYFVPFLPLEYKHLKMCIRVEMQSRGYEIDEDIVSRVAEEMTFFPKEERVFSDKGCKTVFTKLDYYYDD

SMILES	composite z-score [1]	z-score [2]	z-score [3]	z-score [4]	z-score [5]	composite z-score [6]	composite z-score [7]	composite z-score (Torsin-1A (Homo sapiens) [8])	composite z-score (Torsin-1A (Homo sapiens) [9])	composite z-score [10]	z-score [11]	composite z-score [12]	z-score [13]	z-score [14]	z-score [15]	z-score [16]	z-score [17]	z-score [18]	z-score [19]	z-score [20]
COCCCNC(=O)[C@@H]1c2ccccc2C(=O)N(Cc2ccc(OC(F)(F)F)cc2)[C@H]1c1ccc(CO)cc1	0.53	-0.429 (inactive)	0.0789 (inactive)	0.674 (inactive)	0.0988 (inactive)	-0.0096	-0.0221	0.0966	0.281	1.09	-0.771 (inactive)	0.0271	1.93 (inactive)	0.566 (inactive)	0.913 (inactive)	0.303 (inactive)	0.0296	-0.385 (inactive)	0.915 (inactive)	1.91
O=C(NCCN1CCOCC1)[C@@H]1c2ccccc2C(=O)N(Cc2ccc(OC(F)(F)F)cc2)[C@H]1c1ccc(CO)cc1	0.0235	-0.281 (inactive)	-0.0358 (inactive)	0.558 (inactive)	0.338 (inactive)	-0.119	-0.0762	-0.282	0.459	-0.0784	-0.288 (inactive)	-0.222	1.09 (inactive)	0.655 (inactive)	1.74 (inactive)	-0.161 (inactive)	-0.219	0.134 (inactive)	0.891 (inactive)	2.07
C=CCOC(=O)[C@H]1[C@@H]2C(=O)O[C@@H](c3ccccc3)[C@@H](c3ccccc3)N2[C@@H](c2ccc(OCCOC(=O)[C@@H]3C[C@@H]4C(=O)N[C@@H](CCCCNC(C)=O)C(=O)N4[C@@H]3c3cccc(OCCO)c3)cc2)[C@]12C(=O)Nc1ccccc12	0.455	-0.08 (inactive)	-0.295 (inactive)	-0.118 (inactive)	-0.656 (inactive)	-0.35	-0.0342	1.2	1.3	1.54	-0.637 (inactive)	0.082	3.6 (inactive)	1.34 (inactive)	2.28 (inactive)	0.621 (inactive)	-0.52	1.83 (inactive)	1.4 (inactive)	0.618
O=C1O[C@@H](c2ccccc2)[C@@H](c2ccccc2)N2[C@@H](c3ccc(OCCO)cc3)[C@]3(C(=O)Nc4ccc(C#CC5(O)CCCCCC5)cc43)[C@@H](C(=O)Nc3nc4ccccc4s3)[C@H]12	0.41	-1.6 (inactive)	-0.213 (inactive)	0.685 (inactive)	-0.0048 (inactive)	1.44	0.0945	1.14	0.985	1.11	0.219 (inactive)	-0.0061	2.63 (inactive)	1.76 (inactive)	0.626 (inactive)	1.96 (inactive)	0.693	1.2 (inactive)	-1.33 (inactive)	0.52
CN1C(=O)C2C(C1=O)C1C=C(c3ccc(CO)cc3)C2C(C2CC2)N1C (stereo not given)	-0.283	-0.131 (inactive)	0.178 (inactive)	-0.219 (inactive)	0.173 (inactive)	-0.095	-0.128	0.508	0.286	-0.605	0.235 (inactive)	-0.177	0.773 (inactive)	0.892 (inactive)	0.472 (inactive)	0.184 (inactive)	0.691	-1.19 (inactive)	-0.394 (inactive)	0.163
CC(C)=CCCC(C)=CC(O)C1C=CC2C(=O)NC(=O)C2N1Nc1ccccn1 (stereo not given)	0.827	-0.614 (inactive)	-0.564 (inactive)	-0.333 (inactive)	-0.0179 (inactive)	0.968	-0.154	1.61	1.53	2.08	-0.255 (inactive)	-0.864	0.494 (inactive)	-0.531 (inactive)	-0.725 (inactive)	-1.94 (inactive)	0.585	-0.637 (inactive)	-1.61 (inactive)	-0.467
C#CCN1[C@@H](Cc2ccccc2)C(=O)O[C@H](Cc2ccccc2)[C@@H]1/C=C/C1CC1	-0.0041	-3.05 (inactive)	1.18 (inactive)	2.12 (inactive)	-0.0861 (inactive)	-0.497	-0.0763	0.459	0.84	0.482	0.827 (inactive)	-0.103	-0.396 (inactive)	0.317 (inactive)	-0.199 (inactive)	-0.48 (inactive)	-0.328	-0.279 (inactive)	-0.284 (inactive)	-2.19
O=C1C[C@]2(c3ccc([N+](=O)[O-])cc3)C(=O)N(C3CC3)c3cc(CO)ccc3[C@H]2N1C1CCCCC1	-0.0069	1.09 (inactive)	-0.21 (inactive)	0.802 (inactive)	0.634 (inactive)	0.358	-0.159	-0.145	-0.192	0.147	-0.348 (inactive)	0.91	-0.58 (inactive)	0.0608 (inactive)	-1.35 (inactive)	-0.0894 (inactive)	-0.278	0.0692 (inactive)	0.987 (inactive)	0.0695
C=CCNC(=O)[C@H]1[C@@H]2C(=O)O[C@@H](c3ccccc3)[C@@H](c3ccccc3)N2[C@@H](c2ccc(OCCO)cc2)[C@]12C(=O)Nc1ccccc12	-0.159	-1.62 (inactive)	-0.9 (inactive)	0.389 (inactive)	1.1 (inactive)	0.917	-0.244	0.0646	0.841	-0.0035	0.738 (inactive)	1.21	10.1 (active)	1.01 (inactive)	-0.444 (inactive)	0.81 (inactive)	0.0226	1.87 (inactive)	0.841 (inactive)	-0.101
COC(=O)[C@@]1(Cc2ccc(F)cc2)[C@H]2c3cc(C(=O)N(C)C)n(C)c3C[C@H]2CN1C(=O)c1ccccc1	0.418	-0.771 (inactive)	-0.259 (inactive)	0.0007 (inactive)	-0.339 (inactive)	0.069	0.395	-0.0772	0.814	-0.34	-1.18 (inactive)	0.113	0.404 (inactive)	0.149 (inactive)	-0.898 (inactive)	0.545 (inactive)	-0.8	0.323 (inactive)	-0.0748 (inactive)	-0.552
O=C1N(CCS(=O)(=O)c2ccccc2)c2ccccc2C[C@]12N=C(c1ccc(OCCCO)cc1)O[C@@H]2c1ccccc1	0.553	-1.62 (inactive)	0.851 (inactive)	0.0219 (inactive)	-1.4 (inactive)	0.404	0.0944	0.903	1.41	0.372	-0.499 (inactive)	0.732	26.3 (active)	18.6 (active)	1.85 (inactive)	2.95 (inactive)	-0.18	-0.304 (inactive)	0.615 (inactive)	0.627
C=C(C)[C@@H]1CC=C(C(O)C2C=CC3C(=O)N(C)C(=O)C3N2Nc2ccc([N+](=O)[O-])cc2[N+](=O)[O-])CC1 (stereo not given in full)	0.291	-0.181 (inactive)	0.0728 (inactive)	2.16 (inactive)	0.386 (inactive)	0.707	-0.0762	0.414	1.14	0.413	-1.03 (inactive)	0.807	22.8 (active)	6.33 (inactive)	0.0383 (inactive)	1.46 (inactive)	-1.42	-0.188 (inactive)	0.811 (inactive)	2.85
C=CCC(OC(C)=O)[C@@H]1[C@@H](N(Cc2ccc(-c3cccc(C(F)(F)F)c3)o2)C(=O)Cc2ccc(F)cc2)c2cc(OCCCO)ccc2N1C(=O)Cc1ccc2ccccc2c1 (stereo not given in full)	-0.268	-0.229 (inactive)	-1.1 (inactive)	-0.374 (inactive)	0.767 (inactive)	-0.426	-0.114	-0.761	-0.673	0.404	-0.985 (inactive)	0.0919	1.1 (inactive)	0.135 (inactive)	-0.554 (inactive)	-0.135 (inactive)	-0.37	-1.03 (inactive)	0.896 (inactive)	0.736
COc1cc(C(O)C2C=CC3C(=O)N(c4ccccc4)C(=O)C3N2Nc2ccccc2)cc(OC)c1OC (stereo not given)	0.575	-0.685 (inactive)	-0.983 (inactive)	-0.322 (inactive)	0.226 (inactive)	1.39	0.38	-0.327	-0.0996	-0.277	-0.915 (inactive)	0.501	26.2 (active)	12.1 (active)	1.18 (inactive)	1.73 (inactive)	-0.817	-1.61 (inactive)	-3.49 (inactive)	-3.2
COc1ccc([Si](C)(C)[C@@H]2[C@@H](CC(=O)N3CCC[C@H]3CO)O[C@]3(C(=O)N(Cc4ccc(N5CCOC5=O)cc4)c4ccccc43)[C@H]2C)cc1	-0.014	-3.75 (inactive)	-0.0278 (inactive)	2.4 (inactive)	-1.2 (inactive)	0.084	-0.024	0.515	0.557	1.42	1.3 (inactive)	-0.0099	6.25 (inactive)	0.176 (inactive)	-1.52 (inactive)	-0.774 (inactive)	0.615	2.64 (inactive)	1.57 (inactive)	3.85
COc1ccc([Si](C)(C)[C@@H]2[C@@H](CC(=O)N3CCC[C@H]3CO)O[C@]3(C(=O)N(Cc4cccc(N5CCCCC5=O)c4)c4ccccc43)[C@H]2C)cc1	-0.104	-2.77 (inactive)	-0.331 (inactive)	0.105 (inactive)	-0.95 (inactive)	-0.164	-0.176	0.594	0.81	1.68	0.422 (inactive)	0.0046	3.85 (inactive)	1.23 (inactive)	-1.02 (inactive)	0.278 (inactive)	0.067	2.88 (inactive)	1.64 (inactive)	4.73
